Assay results from PubChem BioAssay AID1259249 (Broad Institute, 2017).
Where “and” joins values, the source holds several entries; their conditions need not be identical. Equal values may be shown once. In all, about 86,000 compounds went through this assay and about 220 (0.26%) were called active.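 How the source made its calls: active means mean growth activity at or below -80% and every replicate also at or below -80%; inconclusive means mean at or below -80% but some replicate above -80%; inactive means mean growth activity above -80%.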 The sample as a whole holds a higher share of actives than the screen did.

Assay: blockers of Clostridium difficile growth – HTS, primary screen (AID 1259249);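 further: 0% = DMSO wells and -100% = levofloxacin 16 µg/mL wells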
Details: Clostridium difficile clinical isolate growth, OD600, 24 h; stronger effect = lower value; screened at 16 µg/mL (by protocol)

SMILES	growth activity, negative = inhibition
O=C(C[C@H]1CC[C@@H]2[C@H](COC[C@@H](O)CN2C(=O)Nc2ccc(Cl)cc2)O1)NC1Cc2ccccc2C1	-5.66% (inactive) and -5.56% (inactive)
CO[C@H]1CN(C)C(=O)c2ccc(NC(=O)Nc3ccc(F)cc3)cc2OC[C@@H](C)NC[C@H]1C	0.388% (inactive)
C[C@H](CO)N1C[C@H](C)[C@@H](CN(C)C(=O)C2CCC2)Oc2cc(C3=CCCCC3)ccc2S1(=O)=O	-7.06% (inactive)
CCCNC(=O)C[C@H]1CC[C@H]2[C@@H](COC[C@@H](O)CN2C(=O)Nc2ccc(Cl)c(Cl)c2)O1	-102% (active) and -6.65% (inactive)
C[C@@H]1CCCCO[C@H](CN(C)Cc2ccc(C(F)(F)F)cc2)[C@H](C)CN([C@@H](C)CO)C(=O)c2cc(N(C)C)ccc2O1	3.85% (inactive)
COc1ccc2c3c([nH]c2c1)[C@@H](CO)N(C(C)=O)CC31CN(C(=O)Nc2ccc(F)cc2)C1	1.62% (inactive)
Cc1ccc(-c2ccc3c(c2)O[C@H](CN(C)C(=O)CC2CC2)[C@@H](C)CN([C@H](C)CO)S3(=O)=O)cc1	3.19% (inactive)
CN1C(=O)c2cc(NC(=O)c3cnccn3)ccc2OC[C@H]2O[C@@H](CC(=O)NCC3CCCCC3)CC[C@@H]21	0.457% (inactive)
O=C(C[C@@H]1CC[C@H]2[C@@H](COC[C@@H](O)CN2C(=O)Nc2ccc(Cl)cc2)O1)NC1Cc2ccccc2C1	2% (inactive) and 46.4% (inactive)
C[C@@H]1CN([C@@H](C)CO)C(=O)Cc2cc(NC(=O)Nc3ccc(C(F)(F)F)cc3)ccc2O[C@H]1CN(C)Cc1ccc(C(=O)O)cc1	4.68% (inactive)
CCCNC(=O)C[C@@H]1CC[C@H]2[C@@H](COC[C@H](O)CN2C(=O)Nc2ccc(Cl)c(Cl)c2)O1	-57.2% (inactive) and -25.4% (inactive)
COCC#Cc1ccc([C@H]2[C@H]3CN(Cc4ccncc4)CCCCN3[C@H]2CO)cc1	13.5% (inactive)
O=C(CC1CC1)N1[C@@H](CO)[C@@H](c2ccccc2)C12CN(S(=O)(=O)c1ccccc1)C2	1.02% (inactive)
CN(C)CC(=O)N1[C@H](C(=O)NC2CCC2)[C@@H](CO)[C@@H]2Cn3c(ccc(-c4ccc(F)cc4)c3=O)[C@@H]21	-0.849% (inactive)
C[C@@H]1CCCCO[C@H](CN(C)C(=O)NC2CCCCC2)[C@H](C)CN([C@H](C)CO)C(=O)c2cc(NC(=O)c3ccncc3)ccc2O1	-3.74% (inactive)
O=C(c1cccc(F)c1)N1CC[C@@H]2[C@H](CO)Nc3ccc(-c4ccccc4)cc3[C@@H]21	6.91% (inactive)
O=C(C[C@H]1CC[C@H]2[C@@H](COC[C@@H](O)CN2C(=O)Nc2ccc(C(F)(F)F)cc2)O1)NC1Cc2ccccc2C1	-97.2% (active) and 27.2% (inactive)
N[C@@H]1CC[C@H](CCn2cc(C3CC3)nn2)O[C@@H]1CO	5.59% (inactive)
CCCNC(=O)C[C@H]1CC[C@H]2[C@@H](COC[C@H](O)CN2C(=O)CC)O1	7.43% (inactive) and 9.67% (inactive)
COCc1cn(CC[C@@H]2CC[C@@H](NC(=O)Nc3ccc(C(F)(F)F)cc3)[C@H](CO)O2)nn1	1.56% (inactive)
Cc1noc(C)c1S(=O)(=O)N(C)C[C@@H]1OCCCC[C@@H](C)Oc2ccc(NC(=O)c3ccccc3)cc2C(=O)N([C@H](C)CO)C[C@H]1C	5.17% (inactive)

SMILES	growth activity, negative = inhibition
CN1C(=O)c2cc(NC(=O)C3CC3)ccc2OC[C@H]2O[C@H](CC(=O)O)CC[C@H]21	3.37% (inactive)
O=C(NC1CCCC1)N1CC(=O)N2[C@H](C1)[C@H](c1ccc(/C=C/c3ccccc3)cc1)[C@@H]2CO	-1.1% (inactive)
O=C(O)CCCCCCC(=O)NOCc1ccccc1	-0.197% (inactive)
CC(C)C#Cc1ccc2c(c1)O[C@@H](CN(C)C(=O)Nc1ccccc1)[C@H](C)CN([C@H](C)CO)S2(=O)=O	3.59% (inactive)
C[C@@H]1CN([C@H](C)CO)S(=O)(=O)c2ccc(C3=CCCC3)cc2O[C@H]1CN(C)C(=O)CC1CC1	3.03% (inactive)
CO[C@@H]1CN(C)C(=O)c2ccc(NC(=O)NC(C)C)cc2OC[C@@H](C)N(C)C[C@H]1C	-0.836% (inactive)
O=C(c1ccncc1)N1C[C@H]2[C@@H](c3ccccc31)[C@H](CO)N2Cc1ccc(F)cc1	-10.6% (inactive)
CCCNC(=O)N1C[C@H](C)[C@@H](OC)CN(C)C(=O)c2ccc(NS(=O)(=O)CC(F)(F)F)cc2OC[C@@H]1C	-2.19% (inactive)
C[C@H]1CN([C@@H](C)CO)C(=O)c2cc(C#CC3CCCC3)cnc2O[C@@H]1CN(C)C(=O)Cc1ccccn1	-9.22% (inactive)
C[C@@H]1CN([C@H](C)CO)C(=O)c2cc(NC(=O)Nc3ccc(C(F)(F)F)cc3)ccc2O[C@@H](C)CCCCO[C@@H]1CN(C)Cc1ccc(C(F)(F)F)cc1	0.541% (inactive)
C[C@@H]1CN([C@@H](C)CO)C(=O)c2cc(NC(=O)Nc3ccc4c(c3)OCO4)ccc2O[C@@H](C)CCCCO[C@H]1CN(C)C(=O)Nc1ccc(C(F)(F)F)cc1	3.76% (inactive)
CO[C@H]1CN(C)C(=O)c2cc(NS(=O)(=O)c3ccccc3C)ccc2OC[C@@H](C)NC[C@@H]1C	-1.27% (inactive)
CO[C@@H]1CN(C)C(=O)c2ccc(NC(=O)C3CC3)cc2OC[C@H](C)N(C(C)=O)C[C@H]1C	0.555% (inactive)
CCC(=O)N1CC(=O)N2[C@@H](CO)[C@H](c3ccc(C#CC4CCCC4)cc3)[C@@H]2C1	-2.43% (inactive)
Cc1ccc(S(=O)(=O)N[C@@H]2CC[C@@H](CCn3cc(C4CC4)nn3)O[C@@H]2CO)cc1	-1.26% (inactive)
CNC(=O)C[C@@H]1CC[C@@H]2[C@@H](COc3ccc(NC(=O)c4ccc(F)cc4)cc3C(=O)N2C)O1	8.61% (inactive)
O=C(C1CCOCC1)N1CC2(C1)[C@H](c1ccccc1)[C@H](CO)N2Cc1ccc(Cl)cc1	-1.43% (inactive)
CCCNC(=O)Nc1ccc2c(c1)OC[C@H](C)N(CCC(F)(F)F)C[C@H](C)[C@@H](OC)CN(C)C2=O	-16.2% (inactive)
COc1ccc(CN(C)C[C@H]2OCc3cn(nn3)CCCC(=O)N([C@@H](C)CO)C[C@@H]2C)cc1	-0.425% (inactive)
Cc1nc(N2[C@H](CO)[C@H](c3ccccc3)[C@H]2CNCC2CCC2)sc1C	8.18% (inactive)
COc1ccccc1C#Cc1ccc2c(c1)O[C@H](CN(C)Cc1cccnc1)[C@@H](C)CN([C@H](C)CO)S2(=O)=O	2.69% (inactive)

SMILES	growth activity, negative = inhibition
CCS(=O)(=O)Nc1ccc2c(c1)C(=O)N(C)[C@@H]1CC[C@@H](CC(=O)NC)O[C@H]1CO2	3.49% (inactive)
N#C[C@@H]1[C@H](c2ccc(C#CC3CCCCC3)cc2)[C@@H](CO)N1S(=O)(=O)c1ccccc1	-14.1% (inactive)
C[C@@H]1CN([C@@H](C)CO)S(=O)(=O)c2ccc(/C=C/c3ccccc3)cc2O[C@H]1CN(C)C(=O)Nc1cc(F)ccc1F	4.39% (inactive)
CO[C@H]1CN(C)C(=O)c2ccc(NC(=O)C3CCCC3)cc2OC[C@H](C)N(C(=O)CC2CC2)C[C@@H]1C	-4% (inactive)
O=C(C[C@H]1CC[C@H]2[C@@H](COC[C@H](O)CN2C(=O)Nc2ccc(Cl)cc2)O1)NCC1CC1	7.11% (inactive)
CN1c2ccc(Br)cc2[C@@H]2[C@@H](CCN2S(=O)(=O)c2ccc(F)cc2)[C@@H]1CO	67.3% (inactive)
CO[C@@H]1CN(C)C(=O)c2cc(NC(=O)C3CC3)ccc2OC[C@@H](C)N(C(=O)c2ccccc2F)C[C@@H]1C	-0.472% (inactive)
CCCC(=O)Nc1ccc2c(c1)C(=O)N(C)[C@H]1CC[C@@H](CC(=O)NCC(F)(F)F)O[C@@H]1CO2	4.45% (inactive)
O=C(c1cnccn1)N1CC2(C1)[C@H](c1ccccc1)[C@H](CO)N2C(=O)c1ccccc1	-0.792% (inactive)
CC(=O)N(C)C[C@H]1[C@H](c2ccc(C3=CCCCC3)cc2)[C@H](CO)N1CC1CC1	33.9% (inactive)
COCC(=O)N1[C@H](CO)[C@H](c2ccccc2C2=CCCCC2)[C@@H]1C#N	-0.454% (inactive)
COc1ccc2c3c(n(C)c2c1)[C@H](CO)N(CC1CC1)CC31CCN(C(=O)c2ccccc2)CC1	22.3% (inactive)
CC=Cc1ccc2n(c1=O)C[C@H]1[C@H](CO)[C@@H](C(=O)NCCc3cn(C)cn3)[C@@H]2N1C(=O)CC (mixture of isomers)	1.45% (inactive)
O=C(NC1Cc2ccccc2C1)[C@@H]1[C@@H](CO)[C@@H]2Cn3c(ccc(C4=CCCC4)c3=O)[C@H]1N2CC1CC1	-0.745% (inactive)
N#C[C@@H]1[C@H](c2ccc(-c3cccnc3)cc2)[C@H](CO)N1C(=O)C1CC1	-3.1% (inactive)
COc1ccccc1NC(=O)N1C[C@@H]2[C@H](c3ccccc31)[C@H](CO)N2CC1CCOCC1	8.14% (inactive)
O=C(Nc1ccc(F)cc1)N1C[C@@H]2[C@H](c3ccccc31)[C@H](CO)N2Cc1ccccc1	3.9% (inactive)
CN1c2ccc(-c3ccccc3)cc2[C@H]2[C@H](CCN2C(=O)c2ccc3c(c2)OCO3)[C@H]1CO	-20.7% (inactive)
COc1cccc(NC(=O)N[C@H]2C=C[C@H](CC(=O)NCc3ccccn3)O[C@@H]2CO)c1	6.26% (inactive)
